Our source for the composite z-score, z-score and composite Z-score values is PubChem BioAssay.

SMILES strings stand for the structures. Calls of active or inactive are those of the source.

The subject of test [1] is Human papillomavirus type 1a protein E7 (residues 44-93). Description: small molecules binding HPV E7 44-93 – biochemical, small-molecule microarray, residues 44-93, 635 nm fluorescence, primary screen (AID 1108).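 Further: E7 fragment applied at 1 µg/mL in TBST for 1 h at 4 C; score combines spot fluorescence with its signal to noise ratio.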 Conditions: fluorescence 635 nm, higher = more signal.
Test [2] can be described thus: hepatitis C replication reporter changes, two-sided – Huh7 cells, luciferase reporter, HCV replication inhibitor project, primary screen (AID 1109).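 Further: huh7 hepatoma cells harbouring a luciferase neomycin HCV replicon reporter; luciferase luminescence as measure of HCV replicon replication; test concentration not given here.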 Conditions: Huh7 HCV replicon luciferase reporter, 48 h; higher = more signal. (In general: In a reporter assay the amount or activity of a reporter protein is the signal.)
Test [3] has as its target Left-right determination factor 2 (Homo sapiens) (UniProt O00292). Description: small molecules binding LEFTY2 protein – biochemical, small-molecule microarray, 635 nm fluorescence scan, primary screen (AID 1110). Conditions: higher = more signal.
In test [4] the target is Calmodulin-1 (Homo sapiens) (UniProt P0DP23). As to the kind of experiment: small molecules binding calmodulin-1 with EGTA – biochemical, small-molecule microarray, Cy5-labelled CALM1, profiling panel (AID 1111).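 Further: labelled calmodulin applied in Tris saline Tween buffer holding calcium plus EGTA and DTT.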 Conditions: Cy5-CALM1 binding fluorescence, higher = more signal.
Test [5] shares this target. Description: small molecules binding Ca-loaded calmodulin-1 – biochemical, small-molecule microarray, Cy5-labelled CALM1, plus calcium, artefact control for SMM control-protein annotation, profiling panel (AID 1112).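 Further: score merges spot fluorescence with signal to noise from triplicate slides.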 Conditions: Cy5-CALM1 binding fluorescence, higher = more signal.
The nature of test [6]: probe aWnt5a binding to arrayed compounds – biochemical, biotinylated probe, 635/667 nm fluorescence, primary screen (AID 1113).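 Further: score merges 667 nm fluorescence intensity with signal-to-noise per printed feature.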 Conditions: small-molecule microarray, higher = more signal.
Test [7] is described as follows: probe aShh binding to arrayed compounds – biochemical, biotinylated probe, 635/667 nm fluorescence, primary screen (AID 1114).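 Further: probe is biotin-labelled aShh protein from a stem cell growth factor screen; measures binding of labelled protein to compounds printed on the slide; score merges feature fluorescence at 667 nm with signal-to-noise.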 Conditions: small-molecule microarray, higher = more signal.
A short description of test [8]: probe aNog binding to arrayed compounds – biochemical, biotinylated probe, 635/667 nm fluorescence, primary screen (AID 1115).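 Further: probe is biotinylated aNog protein used at 0.15 µg/mL for 1 h at 4 C; z-score combines 667 nm fluorescence of each spot with its signal to noise.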 Conditions: small-molecule microarray, higher = more signal.
The target in test [9] is Torsin-1A-interacting protein 1 (Homo sapiens) (UniProt Q5JTV8). Description: compound microarray binding of lysate hLAP1 – cell lysate, small-molecule microarray, COS7 lysate, 635/667 nm fluorescence, primary screen (AID 1116). Conditions: 635 nm fluorescence, higher = more signal.
Test [10] addresses Alpha-bungarotoxin (Bungarus multicinctus) (UniProt P60615). Description: compounds binding labelled alpha-BTX control protein – biochemical, small-molecule microarray, Alexa647 label, 635/667 nm fluorescence, artefact control for SMM control protein annotation, profiling panel (AID 1117). Conditions: alpha-BTX-A647 binding fluorescence, higher = more signal.
In test [11] the target is Albumin (Bos taurus) (UniProt P02769). Description: compounds binding labelled BSA control protein – biochemical, small-molecule microarray, Alexa647 label, 635/667 nm fluorescence, artefact control for SMM control protein annotation, profiling panel (AID 1118).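 Further: score merges 667 nm emission intensity and signal-to-noise per printed compound spot.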 Conditions: BSA-A647 binding, fluorescence 635 nm, higher = more signal.
The nature of test [12]: probe aXIP binding to arrayed compounds – biochemical, NeuroSMM set, 635/667 nm fluorescence, primary screen (AID 1119).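 Further: probe is the protein aXip251-270 applied at 1 µg/mL to compound-printed slides; binding of probe to printed compounds measured as 667 nm fluorescence plus signal to noise.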 Conditions: small-molecule microarray, higher = more signal, called active from +8 up or from −8 down.
The nature of test [13]: probe aNOTCH3 binding on compound microarray – biochemical, small-molecule microarray, 635/667 nm fluorescence, primary screen (AID 1120).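 Further: probe is a biotin-tagged antibody raised against NOTCH3 rather than NOTCH3 protein; score merges spot fluorescence near 667 nm with spot signal to noise.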 Conditions: higher = more signal.
Test [14] in a line: probe aNOTCH2 binding on compound microarray – biochemical, small-molecule microarray, 635/667 nm fluorescence, primary screen (AID 1121).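 Further: score merges feature fluorescence read at 667 nm with its signal to noise.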 Conditions: higher = more signal.
The target of test [15] is Carbonic anhydrase 2 (Homo sapiens) (UniProt P00918). Description: compounds binding carbonic anhydrase 2 – biochemical, small-molecule microarray, Alexa647-labelled CAII, profiling panel (AID 1122). Conditions: CAII-A647 binding fluorescence, higher = more signal.
A short description of test [16]: COS7 lysate on small-molecule microarray, probe aHis, 635 nm (AID 1123).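 Further: z-score combines 667nm fluorescence intensity with signal-to-noise per printed compound spot.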 Conditions: COS7 cell lysate, fluorescence, higher = more signal.
The nature of test [17]: probe aLAP1 signal on lysate-treated microarray – cell lysate, small-molecule microarray, COS7 lysate, primary screen (AID 1124).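 Further: lysate comes from COS7 cells expressing LAP1 and is applied at 0.3 µg/mL; score merges spot fluorescence near 667 nm with signal-to-noise over triplicate slides.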 Conditions: probe aLAP1, fluorescence, higher = more signal.
Test [18] deals with Sam68 (KHDRBS1). As to the kind of experiment: compounds binding KHDRBS1 protein – biochemical, small-molecule microarray, 635 nm fluorescence, primary screen (AID 1125).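 Further: score merges 667 nm channel intensity with signal to noise over triplicate slides.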 Conditions: higher = more signal.
Test [19] concerns Chordin-like protein 2 (CHRDL2). As to the kind of experiment: compounds binding chordin-like 2 – biochemical, small-molecule microarray, 635 nm fluorescence, primary screen (AID 1126).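 Further: printed compound slides probed with Chrdl2 protein at 4 µg/mL for 1 h at 4 C; score merges 667 nm emission intensity with signal to noise over three replicate slides.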 Conditions: fluorescence 635 nm, higher = more signal.
In test [20] the target is Concanavalin-A (Canavalia ensiformis) (UniProt P02866). As to the kind of experiment: compounds binding concanavalin A lectin – biochemical, small-molecule microarray, Alexa647 label, 635 nm, artefact control for SMM control protein annotation, primary screen (AID 1127).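 Further: z combines 667 nm emission intensity with signal-to-noise across three replicate slides.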 Conditions: ConA-A647 binding fluorescence, higher = more signal.
Concanavalin-A (Canavalia ensiformis), sequence (P02866 whole entry, looked up): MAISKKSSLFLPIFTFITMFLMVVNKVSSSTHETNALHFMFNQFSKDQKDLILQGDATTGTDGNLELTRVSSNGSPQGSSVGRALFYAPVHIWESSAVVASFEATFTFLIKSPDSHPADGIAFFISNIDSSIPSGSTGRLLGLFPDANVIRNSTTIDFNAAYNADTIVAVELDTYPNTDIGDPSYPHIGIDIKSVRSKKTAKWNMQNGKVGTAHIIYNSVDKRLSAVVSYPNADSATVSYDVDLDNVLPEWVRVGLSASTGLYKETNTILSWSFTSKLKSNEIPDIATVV

Torsin-1A-interacting protein 1 (Homo sapiens), sequence (Q5JTV8 whole entry, looked up): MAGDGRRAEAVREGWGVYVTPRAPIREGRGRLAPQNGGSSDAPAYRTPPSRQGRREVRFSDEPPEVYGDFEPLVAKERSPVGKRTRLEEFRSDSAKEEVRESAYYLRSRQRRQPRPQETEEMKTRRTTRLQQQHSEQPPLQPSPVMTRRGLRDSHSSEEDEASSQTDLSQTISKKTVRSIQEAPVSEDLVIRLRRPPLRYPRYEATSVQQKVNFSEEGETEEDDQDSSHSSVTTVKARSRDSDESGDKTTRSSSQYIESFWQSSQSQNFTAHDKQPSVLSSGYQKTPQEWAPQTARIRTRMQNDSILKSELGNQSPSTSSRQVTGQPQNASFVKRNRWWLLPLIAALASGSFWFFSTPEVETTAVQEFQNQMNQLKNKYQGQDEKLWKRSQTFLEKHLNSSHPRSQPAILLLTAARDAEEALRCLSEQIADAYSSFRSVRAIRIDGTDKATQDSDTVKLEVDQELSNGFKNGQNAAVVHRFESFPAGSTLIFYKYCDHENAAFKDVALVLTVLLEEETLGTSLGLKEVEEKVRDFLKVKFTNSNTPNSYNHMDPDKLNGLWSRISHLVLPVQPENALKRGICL
Left-right determination factor 2 (Homo sapiens), sequence (O00292 whole entry, looked up): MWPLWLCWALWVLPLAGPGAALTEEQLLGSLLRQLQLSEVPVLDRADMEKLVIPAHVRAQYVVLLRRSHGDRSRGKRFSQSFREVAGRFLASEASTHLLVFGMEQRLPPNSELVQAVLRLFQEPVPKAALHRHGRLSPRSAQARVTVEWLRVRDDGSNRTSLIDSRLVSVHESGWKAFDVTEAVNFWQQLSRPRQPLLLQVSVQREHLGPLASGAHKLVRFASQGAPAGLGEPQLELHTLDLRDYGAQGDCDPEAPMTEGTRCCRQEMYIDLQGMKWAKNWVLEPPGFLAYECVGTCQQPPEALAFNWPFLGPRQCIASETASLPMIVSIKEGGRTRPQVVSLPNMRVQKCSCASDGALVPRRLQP
Albumin (Bos taurus), sequence (P02769 whole entry, looked up): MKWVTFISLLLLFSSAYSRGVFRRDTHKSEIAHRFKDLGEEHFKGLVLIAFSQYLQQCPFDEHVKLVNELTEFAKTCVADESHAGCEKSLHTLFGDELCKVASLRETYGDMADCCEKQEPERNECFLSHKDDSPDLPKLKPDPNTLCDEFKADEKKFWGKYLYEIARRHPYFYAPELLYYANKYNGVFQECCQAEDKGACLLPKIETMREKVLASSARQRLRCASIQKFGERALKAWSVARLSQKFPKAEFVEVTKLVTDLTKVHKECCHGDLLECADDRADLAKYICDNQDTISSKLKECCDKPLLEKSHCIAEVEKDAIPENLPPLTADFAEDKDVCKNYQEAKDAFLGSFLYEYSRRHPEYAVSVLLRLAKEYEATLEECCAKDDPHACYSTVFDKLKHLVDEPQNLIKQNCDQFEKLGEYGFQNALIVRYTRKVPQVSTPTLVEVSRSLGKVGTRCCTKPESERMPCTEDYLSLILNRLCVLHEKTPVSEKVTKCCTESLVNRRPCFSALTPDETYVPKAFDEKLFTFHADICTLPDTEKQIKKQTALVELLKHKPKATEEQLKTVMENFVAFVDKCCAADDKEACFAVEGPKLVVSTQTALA
Alpha-bungarotoxin (Bungarus multicinctus), sequence (P60615 whole entry, looked up): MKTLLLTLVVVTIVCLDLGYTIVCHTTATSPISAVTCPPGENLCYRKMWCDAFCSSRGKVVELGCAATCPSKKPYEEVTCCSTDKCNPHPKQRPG

Consider `CO[C@H]1O[C@H](CO)[C@@H](OC(=O)Nc2ccc(Br)cc2)[C@H](OC(=O)c2cc3ccccc3[nH]2)[C@H]1OC(=O)c1cc2ccccc2[nH]1`, for which the composite z-score in [1] is 0.823; in test [3], -0.132; in test [4], 1.87; in test [5], 0.14; in [6], 0.0775; in test [7] it was -0.262. Also, the composite z-score in test [8] is 0.121; in test [9], 0.926; in [10] it was 0.353; in test [11], 0.93; in [13], -0.04; in test [14], -0.101. For the same molecule, the composite z-score was 0.386 in test [15]; 1.25 in test [16]; 0.451 in test [17]; 1.33 in [18]; 0.283 in test [19]; 1.14 in [20]. In addition, the z-score in test [2] was -3.51. The composite Z-score in test [12] is 0.907 (inactive).

Regarding `CN1C2C=C(CCCO)C(C3C(=O)N(C(N)=O)C(=O)C32)C1c1ccc(CN2CCCC2)cc1` (stereo not given), the composite z-score was 0.138 in test [1]; -0.943 in test [3]; -0.224 in [4]; 0.0344 in test [5]; -0.243 in test [6]; 0.0278 in [7]. The composite z-score in [8] was -0.328; in [9], 0.0727; in [10], 0.236; in test [11], -1.07; in test [13] it was -0.326; in [14], -0.152. In addition, the composite z-score in [15] is -0.452; in test [16] it was -0.0732; in test [17] it was -0.579; in test [18], -1.18; in [19] it was -0.686; in [20], -0.34. In test [2], this molecule showed a z-score of -0.149. Besides, the composite Z-score in [12] was -0.275 (inactive).

Take `COCCOC(=O)N1C(=O)[C@@]2(c3cc(C#CCCO)ccc31)[C@H](C(=O)N1CCc3cc(OC)c(OC)cc3C1)[C@H]1C(=O)O[C@H](c3ccccc3)[C@H](c3ccccc3)N1[C@@H]2c1ccc(O)cc1`: the composite z-score in test [1] was 1.41; in test [3], 0.332; in [4], 0.527; in test [5], 0.294; in test [6], -0.1; in test [7], 0.123. Further, the composite z-score in test [8] is 0.119; in test [9] it was 0.987; in test [10], 1.24; in test [11], -0.335; in test [13] it was 0.0893; in test [14], -0.0846. The composite z-score in test [15] turned out to be 0.471; in [16], 2.33; in [17], 0.255; in test [18], 1.29; in [19], 0.425; in test [20] it was 1.04. The same molecule registered a z-score in [2] of -1.34. Also, the composite Z-score in test [12] was 0.566 (inactive).

Take `CC(=O)NCCCC[C@@H]1NC(=O)[C@@H]2C[C@H](C(=O)NCCCCCCNC(=O)CS)[C@H](c3cccc(OCCO)c3)N2C1=O`: the composite z-score in test [1] is 0.517; in test [3] it was 0.221; in [4] it was 0.572; in [5] it was 0.361; in test [6] it was 0.0004; in test [7], -0.142. For the same molecule, the composite z-score in test [8] is -0.196; in test [9] it was 0.16; in test [10] it was 0.505; in [11], -0.133; in test [13], -0.0996; in test [14] it was -0.151. The composite z-score was determined as 0.561 in [15]; 1.48 in test [16]; 0.689 in [17]; 0.825 in test [18]; 0.568 in test [19]; 0.914 in [20]. The same molecule showed a z-score in test [2] of -0.938. For the same molecule, the composite Z-score in test [12] was 0.405 (inactive).

For `CC(C)c1ccc(NN2C(C(O)C(c3ccccc3)c3ccccc3)C=CC3C(=O)N(c4ccccc4)C(=O)C32)cc1` (stereo not given), the composite z-score is 1.42 in [1]; 0.219 in test [3]; 1.27 in test [4]; -0.147 in test [5]; 0.0279 in [6]; 0.171 in [7]. The composite z-score was 1.46 in test [8]; 0.954 in [9]; 1.74 in [10]; 0.933 in test [11]; 0.424 in test [13]; 0.101 in [14]. Also, the composite z-score is 0.797 in [15]; 2.74 in test [16]; 0.902 in [17]; 1.32 in test [18]; -0.348 in test [19]; 1.14 in [20]. In test [2], the z-score is -0.276. Also, the composite Z-score in [12] is -0.136 (inactive).

Turning to `C=CC[C@]1(C(=O)NCCCOC)N=C(c2ccc(OCCCO)cc2)O[C@H]1c1ccccc1N=[N+]=[N-]`, the composite z-score is 1.05 in test [1]; -0.338 in test [3]; 2.08 in test [4]; 0.312 in [5]; 0.191 in [6]; 0.535 in test [7]. Also, the composite z-score in [8] is 1.8; in [9] it was 1.47; in test [10], 0.928; in [11] it was 0.958; in test [13] it was 0.205; in test [14], 0.0494. The composite z-score in [15] is 0.726; in test [16], 3.06; in [17], 0.397; in test [18] it was 1.31; in test [19], -0.0877; in test [20], 0.982. Further, the z-score in [2] was -0.682. Besides, the composite Z-score in [12] was 0.484 (inactive).
